Inhibition data for 40 compounds are collected here from PubChem BioAssay.

Unmarked numbers belong to inactive results. The rule behind the calls is not given here.

The target in the experiment is Pantothenate synthetase (Mycobacterium tuberculosis (strain ATCC 25618 / H37Rv)) (UniProt P9WIL5). As to the kind of experiment: Coupled enzyme confirmation of inhibitors against recombinant Mtb PanC (AID 375).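 Note: 0% = full reaction with vehicle and 100% = no enzyme background.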 Particulars: coupled enzyme assay; at 10 µM, stronger effect = higher value.
Pantothenate synthetase (Mycobacterium tuberculosis (strain ATCC 25618 / H37Rv)), sequence (P9WIL5 whole entry, looked up): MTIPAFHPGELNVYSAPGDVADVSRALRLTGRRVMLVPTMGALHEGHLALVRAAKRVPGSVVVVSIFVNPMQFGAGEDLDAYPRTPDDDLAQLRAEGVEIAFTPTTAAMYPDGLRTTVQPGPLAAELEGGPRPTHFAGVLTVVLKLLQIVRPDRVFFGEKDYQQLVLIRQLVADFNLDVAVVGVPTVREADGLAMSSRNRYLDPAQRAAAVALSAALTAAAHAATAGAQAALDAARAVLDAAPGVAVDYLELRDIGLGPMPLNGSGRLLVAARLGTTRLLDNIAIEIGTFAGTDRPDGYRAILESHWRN
Turning to `CC(C)N(Cc1nc(-c2ccccc2)no1)C(=O)CCCN1C(=O)c2ccccc2C1=O`, the inhibition (commonly the share of the control response that was lost under treatment) was 9%. Consider `CC(=O)N[C@@H](CS)C(=O)O`, for which the inhibition is 0%. The result for `Cc1ccc(-c2nnn(CC(=O)N(CC3CCCO3)C(C(=O)NC(C)(C)C)c3ccc(F)cc3)n2)o1` (stereo not given) reads 6%. For `CC(=O)c1ccc(NC2OC(C)C(O)C(O)C2O)cc1` (stereo not given), the inhibition is 3%.

Take `Cc1cc(C(=O)NCCN2CCN(c3cccc(Cl)c3)CC2)n(-c2ccccc2)n1`: the inhibition was 0%. Consider `CC(C)Cc1nnc(NC(=O)CCC(=O)N2CCOCC2)s1`, for which the inhibition is 0%.

For the compound `CCOc1ccccc1Nc1nnc(SCC(=O)N2CCCC2)s1`, the inhibition was 0%.

Consider `CC(C(=O)N1CC2(C)CC1CC(C)(C)C2)N1C(=O)c2ccccc2C1=O` (stereo not given), for which the inhibition was 8%. The result for `CCC1CCCN1Cn1cnc2c([nH]c3ccc(OC)cc32)c1=O` (stereo not given) reads 1%; that for `CC(C)(C)NCC(O)c1cc(O)cc(O)c1` (stereo not given), 0%. `C=C(C)Cn1c(SCC)nc2ccccc2c1=O`: the inhibition is 4%. Turning to `Cc1csc(NC(=O)Nc2cccc(Cl)c2)n1`, the inhibition was 0%.

On to `CN(CC(=O)N1CCCCC1)S(=O)(=O)c1cccc2cccnc12`, for which the inhibition is 0%. For `CSc1nc(C)cc(OCC(=O)N2CCOCC2)n1` the value was 0%; for `O=C(Nc1cccnc1)c1ccc2c(c1)OCO2`, 0%. Turning to `CCCCn1c(CN2CCN(c3ccccc3)CC2)nc2c1c(=O)n(C)c(=O)n2C`, the inhibition is 0%. The result for `COc1ccc(OC)c(N(CC(=O)N2CCN(c3cc(Cl)ccc3C)CC2)S(C)(=O)=O)c1` reads 2%; that for `COc1ccc(-c2nn(-c3ccccc3)cc2/C=N/n2cnnc2)cc1OC`, 9%. The result for `O=C(Cc1ccc(S(=O)(=O)N2CCCC2)s1)Nc1nc2c(s1)CCCC2` reads 1%; that for `CCOc1ccccc1CN(Cc1ccco1)S(=O)(=O)c1ccc(-n2cnnn2)c(OC)c1`, 8%. Take `Cc1cc(C)n(S(=O)(=O)Cc2ccccc2)n1`: the inhibition is 0%. The result for `CC(C)(C)n1nnnc1CN(Cc1ccco1)Cc1cc2cc3c(cc2[nH]c1=O)OCO3` reads 0%; that for `CCOC(=O)C1CCCN(CCCc2ccccc2)C1` (stereo not given), 0%.

With `O=S(=O)(NCc1ccco1)c1cccc2cccnc12`, the inhibition is 1%. For `Cc1cc(=O)n2[nH]c(COc3ccccc3)nc2n1` the value was 6%; for `CCN1C(=O)CC(C(=O)Nc2ccc(F)cc2)SC1=Nc1ccc2c(c1)OCO2` (stereo not given), 6%.

As to `Cc1ccc(F)cc1NC(=O)C1CCCN(c2ncccn2)C1` (stereo not given), the inhibition is 7%.

As for `Oc1ccc(Nc2nc(-c3ccc(O)cc3)cs2)cc1`, the inhibition is 2%. The result for `COc1ccc2c(c1OC)C(=O)N(c1ccc3c(c1)CCC3)C2=O` reads 2%. The result for `CCC1C(=O)n2nc(-c3ccccc3)cc2N=C1C` (stereo not given) reads 0%. For `Cc1cc(C(F)(F)F)nc(SCC(=O)NC2=NC(=O)C(C)S2)n1` (stereo not given), the inhibition is 2%. Consider `COc1ccc(NC(=O)C(C)NS(=O)(=O)c2ccc(NC(C)=O)cc2)cc1Cl` (stereo not given), for which the inhibition is 9%. For the compound `CCOc1ccc(NC(=O)CSc2nc3cccnc3n2CC)cc1`, the inhibition is 0%. For `CCOc1ccc(NS(=O)(=O)c2ccc(OCC(=O)N3CCCC3)cc2)cc1` the value was 0%; for `COc1cc(C(=O)Nc2cc(C)ccn2)cc(OC)c1OC`, 0%; for `CC(=O)Nc1ccccc1O`, 9%. The result for `Cc1sc2nc(SCc3nc4ccccc4[nH]3)n(Cc3ccco3)c(=O)c2c1C` reads 2%; that for `CCN(Cc1nc2ccccc2c(=O)[nH]1)Cc1cc(=O)oc2cc(C)c(C)cc12`, 0%.

In the case of `CCOC(=O)c1cccc(NC(=O)CSc2nnc(-c3ccoc3C)n2CCOC)c1`, the inhibition is 1%.

As to `Cc1nnc2ccc(N3CCN(c4cccc(C(F)(F)F)c4)CC3)nn12`, the inhibition is 0%.
